From PubChem BioAssay (Tox21)
Results filed as inconclusive are left out. The source made the active and inactive calls. Unless noted, calls come from the whole dose curve; as a rule, active = well fitted curve in the direction sought with a large enough effect in the repeat runs; inconclusive = weak or mixed curves; inactive = no such curve, though single readings can be large; an effect the other way counts as inactive or inconclusive. Where a SMILES comes first, the peptide text is derived from it. [ ]: non-standard residue; d: D form. pGlu = O=C1CC[C@@H](C(=O)O)N1

Experiments:
[1] = qHTS assay to identify small molecule antagonists of the vitamin D receptor (VDR) signaling pathway - cell viability counter screen (AID 743225); note: nearly all actives have a fitted effect of over 50% in size
Procedure, shortened: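 Cells (VDR-UAS-bla HEK 293T) are plated, rested 4 h at 37C, dosed with compound and 3 nM final 1-alpha,25-dihydroxy vitamin D3, and incubated 16 h. Viability is taken from CellTiter-Glo luminescence in the reporter wells.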

[2] = qHTS assay to identify small molecule agonists of the NFkB signaling pathway - cell viability counter screen (AID 1159515; calls by dose curve; note: series mostly up to about 61 µM; nearly all actives have a fitted effect of over 55% in size)
Procedure, shortened: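 NFkB-bla ME-180 cells, 2,000/well, plated overnight at 37 C; compound added for 5 hr at 37 C. Viability read in the same wells as the bla reporter, by CellTiter-Glo luminescence after 30 min at room temperature.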

[3] = qHTS assay to identify small molecule agonists of the endoplasmic reticulum stress response signaling pathway (AID 1159516; active = well fitted activation curve with a large enough effect in the signal ratio in the repeat runs, not every such curve was filed as active; the % refers to the signal ratio)
Procedure, shortened: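 CellSensor ESRE-bla HeLa cells, 1,500 per well, plated overnight, then exposed to compounds for 5 hr at 37 C. Beta-lactamase reporter read with LiveBLAzer B/G FRET substrate after 2 hr at room temperature, 405 nm excitation, 460 and 530 nm emission.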

[4] = qHTS assay to identify small molecule agonists of the endoplasmic reticulum stress response signaling pathway - cell viability counter screen (AID 1159517; calls by dose curve;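 note: HeLa cells carrying an ER stress response element beta-lactamase reporter; series mostly up to about 61 µM; nearly all actives have a fitted effect of over 50% in size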)
Procedure, shortened: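 ESRE-bla HeLa cells, 1,500 per well, seeded overnight then treated with compounds for 5 hr at 37 C. After the beta-lactamase read, viability in the same wells is measured by CellTiter-Glo luminescence after 30 min at room temperature.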

[5] = qHTS assay to identify small molecule antagonists of the retinoid-related orphan receptor gamma (ROR-gamma) signaling pathway - cell viability counter screen (AID 1159520); note: nearly all actives have a fitted effect of over 50% in size
Procedure, shortened: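 Tet-on ROR gamma CHO cells were given compounds for 2 hr, then doxycycline hyclate at 1 uM final, and incubated 16 hr at 37 C. Viability was measured as ATP content by CellTiter-Glo luminescence.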

[6] = biological target: Nuclear receptor ROR-gamma (Homo sapiens) (UniProt P51449); test: qHTS assay to identify small molecule antagonists of the retinoid-related orphan receptor gamma (ROR-gamma) signaling pathway (AID 1159521;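 note: CHO cells with doxycycline inducible ROR-gamma driving an RORE luciferase reporter; top concentration of the series differs between compounds; nearly all actives have a fitted effect of over 50% in size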)
Procedure, shortened: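 RORγ antagonism is scored from reduced reporter luminescence in Tet-on CHO cells. Induction used 1 uM final doxycycline hyclate for 16 h at 37 C, following a 2 h compound exposure.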

[7] = qHTS assay to identify small molecule agonists of the AP-1 signaling pathway - cell viability counter screen (AID 1159525; calls by dose curve; note: nearly all actives have a fitted effect of over 55% in size)
Procedure, shortened: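 AP-1-bla ME-180 cells in Opti-MEM with 0.5% dialyzed FBS, compound exposure 5 h at 37 C in 15-point titration. Viability read in the same wells as ATP content by CellTiter-Glo luminescence, normalised to tetra-n-octylammonium bromide and DMSO controls.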

[8] = qHTS assay to identify small molecule agonists of the AP-1 signaling pathway (AID 1159526; calls by dose curve)
[9] = biological target: Retinoic acid receptor RXR-alpha (Homo sapiens) (UniProt P19793); test: qHTS assay to identify small molecule agonists of the RXR signaling pathway (AID 1159527; calls by dose curve; note: nearly all actives have a fitted effect of over 35% in size)
Chain of Retinoic acid receptor RXR-alpha (Homo sapiens) (P19793 whole entry, looked up): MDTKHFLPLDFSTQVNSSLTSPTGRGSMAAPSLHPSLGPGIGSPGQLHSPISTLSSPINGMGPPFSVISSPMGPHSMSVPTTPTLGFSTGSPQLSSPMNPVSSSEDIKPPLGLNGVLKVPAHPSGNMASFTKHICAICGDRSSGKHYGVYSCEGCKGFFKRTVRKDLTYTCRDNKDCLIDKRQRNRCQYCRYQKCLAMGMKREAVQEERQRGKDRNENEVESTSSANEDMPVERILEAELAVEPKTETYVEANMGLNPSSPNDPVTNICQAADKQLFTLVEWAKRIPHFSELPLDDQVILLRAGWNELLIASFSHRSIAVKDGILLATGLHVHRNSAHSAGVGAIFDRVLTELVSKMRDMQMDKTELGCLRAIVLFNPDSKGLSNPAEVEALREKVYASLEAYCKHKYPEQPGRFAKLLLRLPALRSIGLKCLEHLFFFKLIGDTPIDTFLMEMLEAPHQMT
Procedure, shortened: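 qHTS of the Tox21 10K library in GeneBLAzer RXR-alpha HEK 293T cells carrying a beta-lactamase reporter […]; 16 hr treatment, 9-cis retinoic acid as agonist control, FRET read-out.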

[10] = qHTS assay to identify small molecule agonists of the RXR signaling pathway - cell viability counter screen (AID 1159529)
Procedure, shortened: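 Cell viability is measured by CellTiter-Glo luminescence, 30 min at room temperature, in wells already read for beta-lactamase. Engineered HEK 293T cells (RXR-alpha-UAS-bla) are dosed 16 hr at 37 C. Tetraoctyl ammonium bromide serves as positive control.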

[11] = qHTS assay to identify small molecule antagonists of the retinoid acid receptor (RAR) signaling pathway - cell viability counter screen (AID 1159551); note: nearly all actives have a fitted effect of over 35% in size
Procedure, shortened: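 C3RL4 RARE-luciferase cells, 1,000/well, incubated overnight, then dosed with compound plus 1 uM retinol (final). After 6 hr at 37 C, viability read by CellTiter-Glo ATP luminescence following 30 min at room temperature.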

[12] = qHTS assay to identify small molecule agonists of the retinoic acid receptor (RAR) signaling pathway (AID 1159553)
Procedure, shortened: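 C3RL4 RARE-luciferase cells were seeded at 1,000/well and grown overnight at 37 C, then exposed to compounds for 6 hr at 37 C, 5% CO2. Luciferase reagent was added and luminescence was read after 30 min at room temperature.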

[13] = qHTS assay to identify small molecule antagonists of the estrogen related receptor (ERR) signaling pathway from Tox21 library - cell viability counter screen (AID 1224834); note: nearly all actives have a fitted effect of over 30% in size
Procedure, shortened: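 ERR reporter cells, 2,000 per well, rested 6 h, then exposed to compound in DMSO for 17.5 hours at 37 C. Viability read as fluorescence after 30 min with CellTiter-Fluor.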

[14] = qHTS assay to identify small molecule antagonists of the estrogen related receptor (ERR) signaling pathway - cell viability counter screen (AID 1224818); note: series mostly up to about 46 µM
Procedure, shortened: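 ERR cells, 2,000 per well, compound added after 6 h and incubated 17.5 h at 37 C. Viability read by CellTiter-Fluor fluorescence after a further 30 min at 37 C.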

[15] = qHTS assay to identify small molecule antagonists of the estrogen related receptor signaling pathway with the pleiotropic PPARgamma coactivator (PGC) cell viability counter screen (AID 1224822; note: series mostly up to about 46 µM)
Procedure, shortened: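 PGC/ERR cells rested 6 h, then compound-treated 17.5 h at 37 C. CellTiter-Fluor added for 30 min at 37 C, viability measured by fluorescence intensity.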

[16] = qHTS assay to identify small molecule antagonists of the retinoic acid receptor (RAR) signaling pathway (AID 1159552; note: nearly all actives have a fitted effect of over 50% in size)
Procedure, shortened: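 Quantitative HTS in C3RL4 RARE-luciferase reporter cells. Compounds were added with 1 uM (final) retinol; luminescence was read after 6 hr.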

Measured: Potency

FB(F)F
not listed: [14] | [15] | [16]
inactive: all other assays above

CN1C(C)(C)CC(O)CC1(C)C
not listed: [1] | [12] | [13] | [14] | [15] | [16]
inactive: all other assays above

O=C(CO)[C@@H](O)[C@H](O)[C@@H](O)CO
not listed: [1] | [12] | [13] | [14] | [15] | [16]
inactive: all other assays above

NCCCC(N)(C(=O)O)C(F)F (centres undefined)
not listed: [16]
inactive: all other assays above

CCNC(=O)[C@@H]1CCCN1C(=O)[C@H](CCCN=C(N)N)NC(=O)[C@H](CC(C)C)NC(=O)CNC(=O)[C@H](Cc1ccc(O)cc1)NC(=O)[C@H](CO)NC(=O)[C@H](Cc1c[nH]c2ccccc12)NC(=O)[C@H](Cc1cnc[nH]1)NC(=O)[C@@H]1CCC(=O)N1 ([pGlu]HWSYGLRP-NHEt)
not listed: [12] | [14] | [15]
inactive: all other assays above

CCC1C(=O)OCC1Cc1cncn1C (centres undefined)
not listed: [13] | [14] | [15]
inactive: all other assays above

O=S(=O)(O)c1cc(O)c(O)c(S(=O)(=O)O)c1
not listed: [1] | [12] | [13] | [14] | [15] | [16]
inactive: all other assays above

O=C1NC(=O)C2CC=CCC12 (centres undefined)
not listed: [14] | [15]
inactive: all other assays above

CCC(C)(CN(C)C)OC(=O)c1ccccc1 (centres undefined)
not listed: [14] | [15]
inactive: all other assays above

O=C(c1ccccc1O)c1ccccc1O
not listed: [1] | [13] | [14] | [15]
inactive: all other assays above
